# Reference: PubChem BioAssay (NCATS)
# Where “and” joins values, the source holds several entries; their conditions need not be identical. Equal values may be shown once. Results filed as inconclusive are left out. Values without a mark were called inactive. Calls of active or inactive are those of the source. Unless noted, calls follow the shape of the full dose curve.
# Molecular target: Androgen receptor (Homo sapiens) (UniProt P10275)
# Assay: qHTS assay for small molecule antagonists of androgen receptor signaling (AID 588516; active = well fitted curve in the direction sought with a large enough effect in the signal ratio, with a control signal flat, not every such curve was filed as active; the % refers to the signal ratio; also: % is scaled to controls: 0 for no effect and ±100 for the full control effect)
# Details: AR-UAS-bla HEK293, beta-lactamase ratio, antagonist mode, 16 h; series mostly up to 76.8 µM
# Summary of the method: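 Compounds tested in titration against 10 nM R1881 in AR-responsive bla reporter HEK 293 cells; CCF4 fluorescence (460/530 nm) after 16 h exposure gave IC50 and efficacy.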
# Chain of Androgen receptor (Homo sapiens) (P10275 whole entry, looked up): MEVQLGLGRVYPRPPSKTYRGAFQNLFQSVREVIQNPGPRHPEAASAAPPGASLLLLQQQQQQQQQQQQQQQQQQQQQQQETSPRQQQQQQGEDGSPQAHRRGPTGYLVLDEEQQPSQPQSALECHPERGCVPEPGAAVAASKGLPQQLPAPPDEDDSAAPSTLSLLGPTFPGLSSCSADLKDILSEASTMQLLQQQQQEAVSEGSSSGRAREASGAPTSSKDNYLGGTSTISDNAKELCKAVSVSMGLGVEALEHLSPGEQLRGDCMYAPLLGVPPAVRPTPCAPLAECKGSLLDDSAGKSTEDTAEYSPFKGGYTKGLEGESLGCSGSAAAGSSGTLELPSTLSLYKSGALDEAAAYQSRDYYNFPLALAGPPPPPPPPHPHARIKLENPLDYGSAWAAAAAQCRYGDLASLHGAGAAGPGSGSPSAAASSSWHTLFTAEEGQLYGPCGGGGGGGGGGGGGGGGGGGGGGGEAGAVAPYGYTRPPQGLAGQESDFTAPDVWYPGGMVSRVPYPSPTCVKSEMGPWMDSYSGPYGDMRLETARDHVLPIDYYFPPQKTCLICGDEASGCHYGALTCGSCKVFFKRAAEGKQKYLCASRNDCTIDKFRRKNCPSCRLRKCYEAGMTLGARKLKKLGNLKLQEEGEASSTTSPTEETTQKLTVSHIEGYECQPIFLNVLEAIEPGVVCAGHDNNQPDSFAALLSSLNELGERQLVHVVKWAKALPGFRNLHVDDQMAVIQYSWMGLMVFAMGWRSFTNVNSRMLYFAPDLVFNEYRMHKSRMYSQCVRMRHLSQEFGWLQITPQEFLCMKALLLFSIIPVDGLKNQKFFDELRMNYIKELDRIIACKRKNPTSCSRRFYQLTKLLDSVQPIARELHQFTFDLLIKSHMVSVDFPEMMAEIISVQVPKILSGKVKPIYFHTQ
row,Structure (SMILES),Potency
1,Brc1ccccc1,inactive
2,CCSC(=O)Cl,inactive
3,Cc1ccc2ccccc2c1,inactive
4,Clc1ccc2ccccc2c1,inactive
5,[O-][Br+2]([O-])O,inactive
6,C=CCOC(=O)c1ccccc1N,inactive
7,CCN(CC)c1ccccc1,inactive
8,S=C=Nc1cccc2ccccc12,inactive
9,O=NN(CCO)CCO,inactive
10,O=C(Cl)/C=C/C(=O)Cl,inactive
11,C=C(Cl)Cl,inactive
12,c1ccc2c(c1)CCCC2,inactive
13,Clc1cccc(C(Cl)(Cl)Cl)n1,inactive

# Molecular target: Bile acid receptor (Homo sapiens) (UniProt Q96RI1)
# Assay: qHTS assay for small molecule antagonists of farnesoid X receptor signaling (AID 588526); also: % is scaled to controls: 0 for no effect and ±100 for the full control effect
# Details: HEK293T FXR-UAS-bla, beta-lactamase ratio, antagonist mode; series mostly up to 76.7 µM
# Summary of the method: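 Concentration-response titrations were fitted to the Hill equation for half-maximal inhibition and maximal response, with data normalised to 50 uM chenodeoxycholic acid and DMSO control wells. Cells: FXR-UAS-bla HEK293T, dialyzed FBS.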
# Chain of Bile acid receptor (Homo sapiens) (Q96RI1 whole entry, looked up): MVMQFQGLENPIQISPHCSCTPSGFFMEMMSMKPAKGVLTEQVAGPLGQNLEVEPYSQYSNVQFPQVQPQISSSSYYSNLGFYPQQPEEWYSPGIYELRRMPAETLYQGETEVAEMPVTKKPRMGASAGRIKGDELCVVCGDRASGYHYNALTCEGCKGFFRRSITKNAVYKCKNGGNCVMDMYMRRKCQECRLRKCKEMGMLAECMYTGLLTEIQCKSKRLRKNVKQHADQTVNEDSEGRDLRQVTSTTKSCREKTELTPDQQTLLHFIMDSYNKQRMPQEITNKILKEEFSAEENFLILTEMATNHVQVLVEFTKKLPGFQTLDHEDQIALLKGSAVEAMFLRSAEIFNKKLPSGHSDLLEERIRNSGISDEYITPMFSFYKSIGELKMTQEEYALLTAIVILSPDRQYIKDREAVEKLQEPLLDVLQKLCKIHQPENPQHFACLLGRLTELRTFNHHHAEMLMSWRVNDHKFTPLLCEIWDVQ
row,Structure (SMILES),outcome
1,C=C(C)C#N,inactive
2,CCSC(=O)Cl,inactive
3,Cc1cccc([N+](=O)[O-])c1,inactive
4,CC(C)(C)OOC(C)(C)C,inactive
5,C=C(C)C(=O)OCC1CO1 (stereo not given),inactive
6,Cc1ccc([N+](=O)[O-])cc1C,inactive
7,O=[N+]([O-])c1ccc(Cl)c(Cl)c1,inactive
8,C=CC(=C)C,inactive
9,Cc1ccc2ccccc2c1,inactive
10,Nc1ccccc1Cl,inactive
11,Clc1ccc2ccccc2c1,inactive
12,OCC1CO1 (stereo not given),inactive
13,CC(C)(c1ccccc1)c1ccc(O)cc1,inactive
14,CCN(CC)c1ccccc1,inactive
15,S=C=Nc1cccc2ccccc12,inactive
16,O=NN(CCO)CCO,inactive
17,C=CCOC(C)=O,inactive
18,CCCC(=O)Cl,inactive
19,NC(=S)Nc1ccccc1,inactive
20,O=C(Cl)/C=C/C(=O)Cl,inactive
21,ClCBr,inactive
22,C=CC(=O)OCC,inactive
23,c1nc[nH]n1,inactive
24,c1ccc2c(c1)CCCC2,inactive
25,CCCSC(=O)Cl,inactive
26,Clc1cccc(C(Cl)(Cl)Cl)n1,inactive
27,O=NN(c1ccccc1)c1ccccc1,inactive
28,C1CCC2CCCCC2C1 (stereo not given),inactive
29,CC(O)CCl (stereo not given),inactive

# Molecular target: Bile acid receptor (Homo sapiens) (UniProt Q96RI1)
# Assay: qHTS assay for small molecule agonists of farnesoid X receptor signaling (AID 588527);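 also: 0% = vehicle basal and 100% = reference agonist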
# Details: HEK293T FXR-UAS-bla, beta-lactamase ratio, 16 h; active compounds read high
# Summary of the method: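 Read-out: beta-lactamase reporter fluorescence with CCF4 substrate in GeneBLAzer FXR-UAS-bla HEK293T cells, after 16 h compound exposure at 37 C. Response scaled between DMSO basal (0%) and chenodeoxycholic acid at 100 uM (100%).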
row,Structure (SMILES),activation
1,CCSC(=O)Cl,-1.31%
2,Cc1cccc([N+](=O)[O-])c1,-1.63% and -0.0408%
3,C=C(C)C(=O)OCC1CO1 (stereo not given),-3.45%
4,Cc1ccc([N+](=O)[O-])cc1C,-0.387% and 0.526%
5,O=[N+]([O-])c1ccc(Cl)c(Cl)c1,1.09%
6,C=CC(=C)C,-1.71%
7,CCN(CC)c1ccccc1,-2.77%
8,S=C=Nc1cccc2ccccc12,-1.78%
9,O=NN(CCO)CCO,3.77%
10,CCCC(=O)Cl,0.327%
11,ClCBr,-2.9%
12,c1nc[nH]n1,0.583%
13,c1ccc2c(c1)CCCC2,-2.64%
14,CCCSC(=O)Cl,0.0371%
15,Clc1cccc(C(Cl)(Cl)Cl)n1,0.959% and 2.76%
16,CC(O)CCl (stereo not given),-2.4% and 3.49%

# Molecular target: Glucocorticoid receptor (Homo sapiens) (UniProt P04150)
# Assay: qHTS assay for small molecule agonists of glucocorticoid receptor signaling (AID 588532; active = well fitted curve in the direction sought with a large enough effect in the signal ratio, with a control signal flat; the % refers to the signal ratio;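 also: 100% = dexamethasone at 0.1 µM and 0% = DMSO only wells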)
# Details: HeLa MMTV-bla, beta-lactamase ratio, agonist, 18 h; active compounds read high; percent of dexamethasone control, DMSO zero
# Summary of the method: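 MMTV-bla HeLa, beta-lactamase reporter; medium with 1% charcoal/dextran-stripped FBS; cpds up to 92 uM, 18 h, 37 C; CCF4 readout 460/530 nm; Hill fit → EC50, efficacy vs 0.1 uM dexamethasone = 100%.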
# Chain of Glucocorticoid receptor (Homo sapiens) (P04150 whole entry, looked up): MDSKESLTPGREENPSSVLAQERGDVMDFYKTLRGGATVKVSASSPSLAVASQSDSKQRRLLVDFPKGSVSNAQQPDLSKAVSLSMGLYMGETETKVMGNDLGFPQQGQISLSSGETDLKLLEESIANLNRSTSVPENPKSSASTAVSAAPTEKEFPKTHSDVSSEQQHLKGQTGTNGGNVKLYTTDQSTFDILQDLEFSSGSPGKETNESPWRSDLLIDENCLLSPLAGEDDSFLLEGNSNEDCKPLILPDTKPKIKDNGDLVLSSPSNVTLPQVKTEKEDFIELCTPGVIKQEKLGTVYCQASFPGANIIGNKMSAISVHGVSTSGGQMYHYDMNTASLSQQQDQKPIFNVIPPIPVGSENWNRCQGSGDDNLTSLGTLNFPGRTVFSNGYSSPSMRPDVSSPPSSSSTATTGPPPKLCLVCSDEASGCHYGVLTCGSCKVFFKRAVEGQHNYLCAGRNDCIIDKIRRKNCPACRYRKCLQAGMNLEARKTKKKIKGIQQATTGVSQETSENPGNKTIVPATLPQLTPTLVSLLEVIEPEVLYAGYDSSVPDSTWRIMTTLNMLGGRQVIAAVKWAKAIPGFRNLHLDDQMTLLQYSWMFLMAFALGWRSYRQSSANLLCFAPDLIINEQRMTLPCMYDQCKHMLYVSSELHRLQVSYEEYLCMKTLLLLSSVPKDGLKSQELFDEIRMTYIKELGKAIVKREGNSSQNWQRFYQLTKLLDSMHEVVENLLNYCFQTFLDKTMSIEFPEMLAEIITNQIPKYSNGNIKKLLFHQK
row,Structure (SMILES),activation
1,Brc1ccccc1,-10.5% and -5.75%
2,CCSC(=O)Cl,17.3%
3,Cc1cccc([N+](=O)[O-])c1,4.17% and -5.85%
4,Nc1c(Cl)c(Cl)nc(C(=O)O)c1Cl,-2.38% and -16.4% and -2.51%
5,CC(C)(C)OOC(C)(C)C,-1.7%
6,C=C(C)C(=O)OCC1CO1 (stereo not given),-3.77%
7,O=[N+]([O-])c1ccc(Cl)c(Cl)c1,0.986%
8,C=CC(=C)C,-4.98%
9,Nc1ccccc1Cl,-0.0832%
10,Clc1ccc2ccccc2c1,-0.849%
11,[O-][Br+2]([O-])O,11.8% and -3.56%
12,Clc1nc(Cl)nc(Nc2ccccc2Cl)n1,0.42% and 30.1%
13,OCC1CO1 (stereo not given),-12%
14,C=CCOC(=O)c1ccccc1N,3.1%
15,C=CC(N)=O,-1.03% and 0.342%
16,CC(C)(c1ccccc1)c1ccc(O)cc1,2.95% and 9.77%

row,Structure (SMILES),activation
1,CCN(CC)c1ccccc1,-4.16%
2,S=C=Nc1cccc2ccccc12,2.48%
3,N#CCCCl,-5% and -0.386%
4,C=CCOC(C)=O,10.3%
5,CCCC(=O)Cl,7.24%
6,NC(=S)Nc1ccccc1,11.7%
7,O=C(Cl)/C=C/C(=O)Cl,18.2%
8,C=C(Cl)Cl,-1.7%
9,ClCBr,-4.32%
10,C=CC(=O)OCC,2.08%
11,c1nc[nH]n1,11.9%
12,c1ccc2c(c1)CCCC2,3.9%
13,CCCSC(=O)Cl,2.44%
14,O=NN(c1ccccc1)c1ccccc1,-1.26% and -2.24%
15,C1CCC2CCCCC2C1 (stereo not given),11.1%
16,CC(O)CCl (stereo not given),-3.59% and -2.54%
